# PubChem BioAssay AID1159580 (chemical genetic matrix, 2015)
# “And” between values parts separate entries of the source, which are not always exact repeats. Identical values can stand only once. The whole screen tested about 5,500 compounds, of which about 2,000 (36%) were called active. Not shown: some 18% with an inconclusive outcome. The list shows a part of the results. A number with no mark means an inactive call. Cut-off read from the data, not from the text of the source: active = normalized growth mostly below about 0.91 (no sharp cut-off); inconclusive = no clear call, values can overlap the other calls; inactive = mostly above about 0.92.
# Assay: chemical genetic growth profiling, strain panel (AID 1159580);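 note: tested at 20 µM; growth read once vehicle control cultures reached saturation at 30 °C; 1 = growth at the plate median or of vehicle wells; lower values mean less growth of the strain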
# Conditions: S. cerevisiae deletion strains, growth OD
compound,measurement,setting,value
CC[N+](CC)(CC)CCOc1cccc(OCC[N+](CC)(CC)CC)c1OCC[N+](CC)(CC)CC,normalized growth,"locus YAL013W, strain DEP1, active compounds read low",1.01
same,normalized growth,"locus YAL021C, strain ccr4, active compounds read low",1.02
same,normalized growth,"locus YAL026C, strain drs2, active compounds read low",1.01
same,normalized growth,"locus YAL030W, strain snc1, active compounds read low",1.02
same,normalized growth,"locus YAL040C, strain CLN3, active compounds read low",1.01
same,normalized growth,"locus YBL061C, strain skt5, active compounds read low",1.02
same,normalized growth,"locus YBR009C, strain hhf1, active compounds read low",1
same,normalized growth,"locus YBR021W, strain FUR4, active compounds read low",1.01
same,normalized growth,"locus YBR023C, strain chs3, active compounds read low",1.02
same,normalized growth,"locus YBR171W, strain sec66, active compounds read low",1.02
same,normalized growth,"locus YBR229C, strain ROT2, active compounds read low",1.01
same,normalized growth,"locus YBR231C, strain swc5, active compounds read low",0.958
same,normalized growth,"locus YBR279W, strain paf1, active compounds read low",1.03
same,normalized growth,"locus YCL011C, strain gbp2, active compounds read low",1.02
same,normalized growth,"locus YCL016C, strain dcc1, active compounds read low",1.02
same,normalized growth,"locus YCL029C, strain bik1, active compounds read low",1
same,normalized growth,"locus YCL061C, strain MRC1 (second series), active compounds read low",0.999
same,normalized growth,"locus YCL061C, strain MRC1, active compounds read low",1.01
same,normalized growth,"locus YCL069W, strain vba3, active compounds read low",1.01
same,normalized growth,"locus YCR088W, strain abp1, active compounds read low",1.02
same,normalized growth,"locus YDL005C, strain med2, active compounds read low",1.03
same,normalized growth,"locus YDL035C, strain GPR1, active compounds read low",1
same,normalized growth,"locus YDL040C, strain nat1, active compounds read low",1.01
same,normalized growth,"locus YDL074C, strain BRE1, active compounds read low",1.02
same,normalized growth,"locus YDL101C, strain DUN1, active compounds read low",1.01
same,normalized growth,"locus YDL134C, strain PPH21, active compounds read low",1
same,normalized growth,"locus YDL185W, strain tfp1, active compounds read low",1.02
same,normalized growth,"locus YDL192W, strain arf1, active compounds read low",1.01
same,normalized growth,"locus YDR001C, strain nth1, active compounds read low",1.01
same,normalized growth,"locus YDR069C, strain doa4, active compounds read low",0.999
same,normalized growth,"locus YDR101C, strain arx1, active compounds read low",0.996
same,normalized growth,"locus YDR137W, strain rgp1, active compounds read low",1.05
same,normalized growth,"locus YDR150W, strain NUM1, active compounds read low",0.995
same,normalized growth,"locus YDR159W, strain sac3, active compounds read low",0.965
same,normalized growth,"locus YDR162C, strain NBP2, active compounds read low",1.01
same,normalized growth,"locus YDR195W, strain ref2",0.983
same,normalized growth,"locus YDR297W, strain sur2, active compounds read low",1.01
same,normalized growth,"locus YDR318W, strain mcm21, active compounds read low",1.01
same,normalized growth,"locus YDR334W, strain swr1, active compounds read low",1.01
same,normalized growth,"locus YDR335W, strain msn5, active compounds read low",1.01
same,normalized growth,"locus YDR363W, strain ESC2, active compounds read low",1.02
same,normalized growth,"locus YDR388W, active compounds read low",1.01
same,normalized growth,"locus YDR392W, strain spt3, active compounds read low",0.673 (active)
same,normalized growth,"locus YDR502C, strain sam2, active compounds read low",1
same,normalized growth,"locus YEL003W, strain gim4, active compounds read low",1.01
same,normalized growth,"locus YEL037C, strain rad23, active compounds read low",1.01
same,normalized growth,"locus YEL061C, strain CIN8 (second series), active compounds read low",1.01
same,normalized growth,"locus YEL061C, strain CIN8, active compounds read low",1.01
same,normalized growth,"locus YER002W, strain NOP16, active compounds read low",0.986
same,normalized growth,"locus YER015W, strain faa2, active compounds read low",0.994
same,normalized growth,"locus YER016W, strain bim1, active compounds read low",0.984
same,normalized growth,"locus YER110C, active compounds read low",1.01
same,normalized growth,"locus YER111C, strain swi4, active compounds read low",1.02
same,normalized growth,"locus YER155C, strain BEM2 (second series), active compounds read low",0.914
same,normalized growth,"locus YER155C, strain BEM2, active compounds read low",1.02
same,normalized growth,"locus YER167W, strain BCK2, active compounds read low",1.01
same,normalized growth,"locus YFR010W, strain ubp6, active compounds read low",1.01
same,normalized growth,"locus YGL078C, strain dbp3, active compounds read low",1
same,normalized growth,"locus YGL086W, strain mad1, active compounds read low",0.98
same,normalized growth,"locus YGL167C, strain pmr1, active compounds read low",1.02
same,normalized growth,"locus YGL173C, strain kem1, active compounds read low",1.01
same,normalized growth,"locus YGL227W, strain vid30, active compounds read low",1.03
same,normalized growth,"locus YGL240W, strain doc1, active compounds read low",0.994
same,normalized growth,"locus YGL248W, strain PDE1, active compounds read low",1.01
same,normalized growth,"locus YGL253W, strain hxk2, active compounds read low",1.01
same,normalized growth,"locus YGR135W, strain pre9, active compounds read low",1.03
same,normalized growth,"locus YGR229C, strain SMI1, active compounds read low",1.05
same,normalized growth,"locus YGR252W, strain gcn5, active compounds read low",0.969
same,normalized growth,"locus YHR013C, strain ard1, active compounds read low",1.02
same,normalized growth,"locus YHR027C, strain rpn1, active compounds read low",1.01
same,normalized growth,"locus YHR030C, strain SLT2, active compounds read low",1 and 1.01
same,normalized growth,"locus YHR079C, strain IRE1 (second series), active compounds read low",1.02
same,normalized growth,"locus YHR079C, strain IRE1, active compounds read low",1.03
same,normalized growth,"locus YHR094C, strain hxt1, active compounds read low",1.01
same,normalized growth,"locus YHR129C, strain ARP1, active compounds read low",1
same,normalized growth,"locus YHR142W, strain chs7, active compounds read low",1.02
same,normalized growth,"locus YHR200W, strain rpn10, active compounds read low",1.02
same,normalized growth,"locus YIL066C, strain RNR3, active compounds read low",1.01
same,normalized growth,"locus YIL073C, strain SPO22, active compounds read low",1.05
same,normalized growth,"locus YIL125W, strain kgd1, active compounds read low",1.01
same,normalized growth,"locus YIR030C, strain dcg1, active compounds read low",1.01
same,normalized growth,"locus YJL092W, strain hpr5, active compounds read low",1.02
same,normalized growth,"locus YJL095W, strain BCK1 (second series), active compounds read low",1.02
same,normalized growth,"locus YJL095W, strain BCK1, active compounds read low",1.02 and 0.997
same,normalized growth,"locus YJL115W, strain asf1, active compounds read low",1.02
same,normalized growth,"locus YJL129C, strain trk1, active compounds read low",1.01
same,normalized growth,"locus YJL134W, strain LCB3, active compounds read low",1.01
same,normalized growth,"locus YJL154C, strain vps35, active compounds read low",1.01
same,normalized growth,"locus YJL164C, strain tpk1, active compounds read low",1.03
same,normalized growth,"locus YJL166W, strain qcr8, active compounds read low",1.03
same,normalized growth,"locus YJL168C, strain set2, active compounds read low",1.01
same,normalized growth,"locus YJL187C, strain SWE1 (second series), active compounds read low",1.01
same,normalized growth,"locus YJL187C, strain SWE1, active compounds read low",1.02
same,normalized growth,"locus YJR043C, strain POL32, active compounds read low",1.01
